Several values for one entry are separate records, joined by “and”; a condition that tells them apart may be missing. Identical values can stand only once. Inconclusive results are not listed. Where a structure was tested more than once in an assay, its records may differ in their call. Activity calls are given as the source filed them. Calls follow the shape of the dose curve; as a rule, active = well fitted curve in the direction sought with a large enough effect; inconclusive = small, poorly fitted or top-dose-only effect, or another doubt; inactive = no such curve, though single readings can be large; an effect the other way counts as inactive or inconclusive.
What was measured:
[1] = target: Glutathione peroxidase 1 (Homo sapiens) (UniProt P07203); experiment: Primary qHTS Assay for Inhibitors of Recombinant Selenoprotein Glutathione Peroxidase 1 (GPX1) (AID 1845191); also: nearly all actives have a fitted effect of over 65% in size; also: potency is read from the fitted curve at half-maximal effect
Sequence of Glutathione peroxidase 1 (Homo sapiens) (P07203 whole entry, looked up): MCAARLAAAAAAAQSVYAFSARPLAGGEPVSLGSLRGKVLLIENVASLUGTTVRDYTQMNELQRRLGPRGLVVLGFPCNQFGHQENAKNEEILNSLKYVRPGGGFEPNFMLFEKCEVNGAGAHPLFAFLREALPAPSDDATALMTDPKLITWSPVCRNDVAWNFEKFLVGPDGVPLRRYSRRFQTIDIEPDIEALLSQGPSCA
Outline: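 GR-coupled assay: compounds preincubated 30 min at room temperature with GPX1, then reaction started with CHP; final 10 nM GPX1, 1 mM GSH, 0.5 mM CHP, 0.5 mM NADPH, 100 nM GR, 0.01% BSA, pH 7.5 Tris buffer. NADPH fluorescence (340/450 nm) read at 0 and 15 min.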

[2] = target: Phospholipid hydroperoxide glutathione peroxidase GPX4 (Homo sapiens) (UniProt P36969); experiment: Primary qHTS Assay for Inhibitors of Recombinant Selenoprotein Glutathione Peroxidase 4 (GPX4) (AID 1845192); also: nearly all actives have a fitted effect of over 65% in size; also: potency is read from the fitted curve at half-maximal effect
Sequence of Phospholipid hydroperoxide glutathione peroxidase GPX4 (Homo sapiens) (P36969 whole entry, looked up): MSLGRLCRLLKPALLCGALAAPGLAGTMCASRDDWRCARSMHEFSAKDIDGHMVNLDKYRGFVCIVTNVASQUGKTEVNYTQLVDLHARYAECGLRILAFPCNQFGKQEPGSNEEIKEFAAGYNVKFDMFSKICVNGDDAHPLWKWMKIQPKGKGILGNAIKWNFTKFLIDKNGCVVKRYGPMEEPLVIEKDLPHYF
Outline: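 GR-coupled assay: recombinant GPX4 preincubated 30 min with compound at room temperature; final 200 nM GPX4, 1 mM GSH, 0.5 mM cumene hydroperoxide, 0.5 mM NADPH, 100 nM GR, 0.01% BSA, pH 7.5 Tris. NADPH fluorescence (340/450 nm) read at 0 and 15 min.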

[3] = target: Luciferin 4-monooxygenase (Photinus pyralis) (UniProt P08659); experiment: Primary firefly luciferase (FLuc) qHTS assay for identification of artifact compounds. (AID 1845220); also: nearly all actives have a fitted effect of over 60% in size
Outline: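 Enzymatic FLuc inhibition assay: compounds pre-exposed to luciferin/ATP (10 uM each) for 15 min, then purified P. pyralis enzyme at 10 nM added. Read-out: luminescence at 5 min.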

[4] = system: Nanoluciferase (engineered Oplophorus gracilirostris luciferase); experiment: Primary Nanoluciferase (NLuc) qHTS assay for identification of artifact compounds. (AID 1845222);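 also: NLuc secreted into diluted conditioned medium of S16 cells; series mostly up to about 54 µM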
Outline: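 S16 cell supernatant NLuc, 1:55; cpds qHTS; 15 min RT dark; Nano-Glo substrate 1:100, 5 min; luminescence; Hill fit of % inhibition.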

[5] = Primary redox qHTS assay for identification of artifact compounds. (AID 1845223)
Outline: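 Amplex Red (25 uM) and HRP (250 mU/mL) in HBSS, with compounds for 15 min, then 250 uM DTT for 30 min, room temperature, dark. Fluorescence 525/598 nm read; normalized to DMSO and 10 uM DA3003; Hill fit.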

[6] = Quantitative High-Throughput drug screen in 47 multiple myeloma cell lines against the NCATS MIPE library collection: FR4_PLB cell viability assay (AID 1918924; also: nearly all actives have a fitted effect of over 35% in size; also: potency is read from the fitted curve at half-maximal effect)
Outline: (§1)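 Inhibition of cell viability is measured here. Each line was plated at 500 cells per well, treated with MIPE 4.0 drugs, kept 48 hours at 37C, then assayed for ATP content by CellTiter-Glo luminescence.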

[7] = Quantitative High-Throughput drug screen in 47 multiple myeloma cell lines against the NCATS MIPE library collection: Delta47_JCRB cell viability assay (AID 1918925; also: nearly all actives have a fitted effect of over 45% in size; also: potency is read from the fitted curve at half-maximal effect)
Outline: (§2)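 Myeloma cells (500 per well) were exposed to MIPE 4.0 compounds by pin transfer and incubated 48 hours at 37C, 5% CO2. Viability was read as ATP by CellTiter-Glo luminescence, normalised to DMSO (100%) and media-only (0%) wells.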

[8] = Quantitative High-Throughput drug screen in 47 multiple myeloma cell lines against the NCATS MIPE library collection: AMO1_DSMZ cell viability assay (AID 1918927; also: potency is read from the fitted curve at half-maximal effect; nearly all actives have a fitted effect of over 30% in size)
Outline: as §2

[9] = Quantitative High-Throughput drug screen in 47 multiple myeloma cell lines against the NCATS MIPE library collection: ARD_JJKsccE7 cell viability assay (AID 1918929; also: potency is read from the fitted curve at half-maximal effect)
Outline: as §2

[10] = Quantitative High-Throughput drug screen in 47 multiple myeloma cell lines against the NCATS MIPE library collection: Karpas620_DSMZ cell viability assay (AID 1918959); also: nearly all actives have a fitted effect of over 30% in size; also: potency is read from the fitted curve at half-maximal effect
Outline: as §1

[11] = Quantitative High-Throughput drug screen in 47 multiple myeloma cell lines against the NCATS MIPE library collection: KMM1_JCRB cell viability assay (AID 1918960); also: nearly all actives have a fitted effect of over 30% in size; also: potency is read from the fitted curve at half-maximal effect
Outline: (§3)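 Myeloma cells, 500 per well, were exposed to MIPE 4.0 drugs by pin transfer for 48 h at 37 °C, 5% CO2. Viability was read as ATP luminescence with CellTiter-Glo, normalised to DMSO-only (100%) and medium-only (0%) wells.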

[12] = Quantitative High-Throughput drug screen in 47 multiple myeloma cell lines against the NCATS MIPE library collection: EJM_DSMZ cell viability assay (AID 1918926; also: nearly all actives have a fitted effect of over 30% in size; also: potency is read from the fitted curve at half-maximal effect)
Outline: as §2

[13] = Quantitative High-Throughput drug screen in 47 multiple myeloma cell lines against the NCATS MIPE library collection: ARP1_JJKsccF8 cell viability assay (AID 1918928; also: potency is read from the fitted curve at half-maximal effect; nearly all actives have a fitted effect of over 40% in size)
Outline: as §3

Measured: Potency

Cc1c(Cn2c(C)nc3c(C(=O)O)cc(N4CCOCC4)cc32)cccc1C(F)(F)F
inactive: [1] | [2] | [3] | [4] | [5] | [9] | [10]
active: [6] 5.9 µM | [7] 5.9 µM | [8] 14.8 µM | [11] 20.9 µM

Nc1nc(Nc2ccc(S(N)(=O)=O)cc2)nn1C(=O)c1c(F)cccc1F
inactive: [1] | [2] | [3] | [4] | [5]
active: [7] 2.64 µM | [12] 6.62 µM | [8] 2.09 µM | [13] 9.35 µM | [9] 5.26 µM | [10] 5.9 µM | [11] 4.18 µM

CC(C)(O)c1cc2nc(-c3cnc(N)nc3)nc(N3CCOCC3)c2s1
active: [6] 0.235 µM | [7] 0.0296 µM | [12] 0.743 µM | [13] 0.0187 µM | [9] 0.105 µM | [11] 0.0332 µM
inactive: [1] | [2] | [3] | [4] | [5]

COC(=O)c1ccc2c(C(=Nc3ccc(N(C)C(=O)CN4CCN(C)CC4)cc3)c3ccccc3)c(O)[nH]c2c1
active: [7] 6.62 µM | [13] 23.5 µM | [11] 1.66 µM
inactive: [1] | [2] | [3] | [4]

CCNC(=O)Nc1ccc2ncc(Nc3ccc(C)cc3)nc2n1
active: [7] 3.32 µM | [8] 2.35 µM | [9] 3.72 µM | [10] 1.87 µM | [11] 2.64 µM
inactive: [1] | [2] | [3] | [4] | [5]

Cc1ccc(CN2CCNCC2)cc1NC(=O)CNc1ccc(F)c(F)c1
inactive: [1] | [2] | [3] | [4] | [7] | [9] | [11]
active: [12] 3.32 µM

CC(C)(C)c1cc(NC(=O)Nc2ccc(-c3cn4c(n3)sc3cc(OCCN5CCOCC5)ccc34)cc2)no1
active: [12] 18.7 µM
inactive: [1] | [2] | [3] | [4] | [5] | [10]

C1Cc2[nH]nc(-c3nn[nH]n3)c2C1
inactive: [1] | [2] | [3] | [4] | [5] | [12] | [10] | [11]

COc1cc2c(Oc3ccc4[nH]c(C)cc4c3F)ncnc2cc1OCCCN1CCCC1
active: [7] 3.32 µM | [13] 23.5 µM | [11] 2.35 µM
inactive: [1] | [2] | [3] | [4]

Cc1cc(CN2CCN(c3c(Br)cnc4nc(-c5ccc(N6CCN(C)CC6)cc5)[nH]c34)CC2)no1
inactive and 14.3 µM (active): [2]
inactive: [3] | [4] | [5] | [11]
active: [1] 11.4 µM and 12.9 µM | [6] 18.7 µM | [7] 2.64 µM | [12] 6.62 µM | [13] 14.8 µM

COc1cccc(Nc2c(C(N)=O)cnc3c(C)cc(S(=O)(=O)c4cccc(C(=O)N(C)C)c4)cc23)c1
active: [8] 12.9 µM | [9] 12.9 µM | [11] 10.2 µM
inactive: [1] | [2] | [3] | [4] | [5] | [6] | [7]

Cc1cc(Nc2cc(CN3CCOCC3)c3nc(C)c(Cc4ccc(Cl)cc4F)n3n2)n[nH]1
inactive: [1] | [2] | [3] | [4] | [5]
active: [6] 7.43 µM | [7] 10.5 µM | [12] 16.6 µM | [8] 0.526 µM | [13] 13.2 µM

CC(C)CC(=O)Nc1n[nH]c2c1CN(C(=O)C1CCN(C)CC1)C2(C)C
active: [7] 0.166 µM | [12] 1.66 µM | [13] 1.05 µM | [9] 1.32 µM | [10] 2.64 µM | [11] 1.18 µM
inactive: [1] | [2] | [3] | [4] | [5]

CC1(O)CC(c2nc(-c3ccc4ccc(-c5ccccc5)nc4c3)c3c(N)nccn23)C1 (stereo unspecified)
inactive: [1] | [2] | [3] | [4] | [5]
active: [6] 7.43 µM | [7] 0.0833 µM | [12] 6.62 µM | [8] 2.96 µM | [13] 5.9 µM | [9] 0.105 µM | [10] 0.59 µM | [11] 1.05 µM

COc1cc(Nc2ncc(F)c(Nc3ccc4c(n3)N(COP(=O)(O)O)C(=O)C(C)(C)O4)n2)cc(OC)c1OC
inactive: [1] | [2] | [3] | [4] | [5] | [6]
active: [7] 5.9 µM | [12] 23.5 µM | [8] 5.26 µM | [9] 1.18 µM | [11] 1.18 µM

From PubChem BioAssay (NCATS)
